From ChEMBL document CHEMBL1961873, “Compounds: GSK PKIS; Assays: Nanosyn kinase panel” (2012)

Key:
[1] = biological target: Fibroblast growth factor receptor 4 (Homo sapiens) (UniProt P22455); conditions: at 1 µM;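 also: reported figure is the averaged percent inhibition of FGFR4, from the GSK PKIS kinase screening panel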
[2] = biological target: Tyrosine-protein kinase Fgr (Homo sapiens) (UniProt P09769); conditions: at 0.1 µM
[3] = biological target: Tyrosine-protein kinase Fgr (Homo sapiens) (UniProt P09769); conditions: at 1 µM
[4] = biological target: Vascular endothelial growth factor receptor 1 (Homo sapiens) (UniProt P17948); conditions: at 0.1 µM
[5] = biological target: Vascular endothelial growth factor receptor 1 (Homo sapiens) (UniProt P17948); conditions: at 1 µM
[6] = biological target: Receptor-type tyrosine-protein kinase FLT3 (Homo sapiens) (UniProt P36888); conditions: at 0.1 µM
[7] = biological target: Receptor-type tyrosine-protein kinase FLT3 (Homo sapiens) (UniProt P36888); conditions: at 1 µM
[8] = system: T1, Receptor-type tyrosine-protein kinase FLT3 (Homo sapiens), P36888 [D835Y]; conditions: at 0.1 µM
T1 sequence (whole entry): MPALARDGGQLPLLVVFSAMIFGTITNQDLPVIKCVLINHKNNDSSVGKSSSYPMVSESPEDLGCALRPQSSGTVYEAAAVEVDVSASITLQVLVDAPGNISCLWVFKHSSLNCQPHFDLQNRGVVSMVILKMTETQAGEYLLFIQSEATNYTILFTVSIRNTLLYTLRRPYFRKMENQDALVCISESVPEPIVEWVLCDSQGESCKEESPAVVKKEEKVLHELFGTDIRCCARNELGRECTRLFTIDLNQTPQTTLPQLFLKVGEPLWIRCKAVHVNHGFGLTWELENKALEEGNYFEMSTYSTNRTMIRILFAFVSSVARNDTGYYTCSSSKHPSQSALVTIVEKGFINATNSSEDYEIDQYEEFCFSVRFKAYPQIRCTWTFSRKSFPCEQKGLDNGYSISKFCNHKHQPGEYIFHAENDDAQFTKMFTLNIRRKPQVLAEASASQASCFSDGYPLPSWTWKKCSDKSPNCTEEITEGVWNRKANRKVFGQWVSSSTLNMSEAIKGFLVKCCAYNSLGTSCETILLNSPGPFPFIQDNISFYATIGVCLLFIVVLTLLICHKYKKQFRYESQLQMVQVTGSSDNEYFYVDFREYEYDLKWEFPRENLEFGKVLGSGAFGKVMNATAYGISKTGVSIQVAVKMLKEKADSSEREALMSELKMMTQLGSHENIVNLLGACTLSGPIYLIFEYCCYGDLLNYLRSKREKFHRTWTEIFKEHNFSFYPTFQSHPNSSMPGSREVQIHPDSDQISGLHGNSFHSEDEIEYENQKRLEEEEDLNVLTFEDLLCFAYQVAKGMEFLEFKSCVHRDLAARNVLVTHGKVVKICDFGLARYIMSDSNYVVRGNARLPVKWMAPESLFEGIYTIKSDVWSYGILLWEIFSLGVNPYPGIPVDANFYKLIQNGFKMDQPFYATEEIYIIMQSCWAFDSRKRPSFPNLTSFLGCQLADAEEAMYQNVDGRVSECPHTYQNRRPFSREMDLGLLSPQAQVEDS

[9] = biological target: Non-receptor tyrosine-protein kinase TYK2 (Homo sapiens) (UniProt P29597); conditions: at 1 µM;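 also: values are mean percent inhibition of TYK2 kinase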
Non-receptor tyrosine-protein kinase TYK2 (Homo sapiens), sequence (P29597 whole entry): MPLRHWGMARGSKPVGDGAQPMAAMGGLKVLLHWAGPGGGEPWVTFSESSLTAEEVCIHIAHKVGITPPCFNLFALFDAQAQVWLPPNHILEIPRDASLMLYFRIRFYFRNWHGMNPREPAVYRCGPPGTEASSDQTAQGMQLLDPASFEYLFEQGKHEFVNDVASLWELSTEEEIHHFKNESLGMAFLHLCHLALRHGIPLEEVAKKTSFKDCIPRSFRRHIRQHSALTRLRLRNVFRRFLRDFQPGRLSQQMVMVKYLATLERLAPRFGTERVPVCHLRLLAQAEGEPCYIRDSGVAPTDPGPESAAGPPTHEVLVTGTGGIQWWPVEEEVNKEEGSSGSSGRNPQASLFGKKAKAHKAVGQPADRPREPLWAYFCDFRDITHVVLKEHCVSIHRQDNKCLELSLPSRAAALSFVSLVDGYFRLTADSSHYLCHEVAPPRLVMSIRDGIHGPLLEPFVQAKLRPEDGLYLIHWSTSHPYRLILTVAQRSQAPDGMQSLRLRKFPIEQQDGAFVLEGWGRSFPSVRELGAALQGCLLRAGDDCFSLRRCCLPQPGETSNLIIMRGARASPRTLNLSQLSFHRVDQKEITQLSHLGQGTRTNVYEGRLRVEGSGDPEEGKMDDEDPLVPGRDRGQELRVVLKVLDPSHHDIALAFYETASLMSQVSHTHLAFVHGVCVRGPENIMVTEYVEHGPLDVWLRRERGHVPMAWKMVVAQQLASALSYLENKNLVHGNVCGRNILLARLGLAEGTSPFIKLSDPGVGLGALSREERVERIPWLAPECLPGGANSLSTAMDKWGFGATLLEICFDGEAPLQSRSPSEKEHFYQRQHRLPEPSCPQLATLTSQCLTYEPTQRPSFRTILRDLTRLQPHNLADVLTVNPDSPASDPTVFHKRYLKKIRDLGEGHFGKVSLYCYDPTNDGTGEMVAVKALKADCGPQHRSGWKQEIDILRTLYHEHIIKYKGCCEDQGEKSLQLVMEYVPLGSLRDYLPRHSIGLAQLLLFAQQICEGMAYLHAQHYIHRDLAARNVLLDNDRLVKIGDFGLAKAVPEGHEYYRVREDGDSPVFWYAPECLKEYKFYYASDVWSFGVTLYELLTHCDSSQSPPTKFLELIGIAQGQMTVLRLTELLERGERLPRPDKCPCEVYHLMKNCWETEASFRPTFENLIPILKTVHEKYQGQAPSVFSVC

[10] = biological target: T2, Tyrosine-protein kinase receptor TYRO3 (Homo sapiens) (UniProt Q06418); conditions: at 0.1 µM
T2 sequence (whole entry): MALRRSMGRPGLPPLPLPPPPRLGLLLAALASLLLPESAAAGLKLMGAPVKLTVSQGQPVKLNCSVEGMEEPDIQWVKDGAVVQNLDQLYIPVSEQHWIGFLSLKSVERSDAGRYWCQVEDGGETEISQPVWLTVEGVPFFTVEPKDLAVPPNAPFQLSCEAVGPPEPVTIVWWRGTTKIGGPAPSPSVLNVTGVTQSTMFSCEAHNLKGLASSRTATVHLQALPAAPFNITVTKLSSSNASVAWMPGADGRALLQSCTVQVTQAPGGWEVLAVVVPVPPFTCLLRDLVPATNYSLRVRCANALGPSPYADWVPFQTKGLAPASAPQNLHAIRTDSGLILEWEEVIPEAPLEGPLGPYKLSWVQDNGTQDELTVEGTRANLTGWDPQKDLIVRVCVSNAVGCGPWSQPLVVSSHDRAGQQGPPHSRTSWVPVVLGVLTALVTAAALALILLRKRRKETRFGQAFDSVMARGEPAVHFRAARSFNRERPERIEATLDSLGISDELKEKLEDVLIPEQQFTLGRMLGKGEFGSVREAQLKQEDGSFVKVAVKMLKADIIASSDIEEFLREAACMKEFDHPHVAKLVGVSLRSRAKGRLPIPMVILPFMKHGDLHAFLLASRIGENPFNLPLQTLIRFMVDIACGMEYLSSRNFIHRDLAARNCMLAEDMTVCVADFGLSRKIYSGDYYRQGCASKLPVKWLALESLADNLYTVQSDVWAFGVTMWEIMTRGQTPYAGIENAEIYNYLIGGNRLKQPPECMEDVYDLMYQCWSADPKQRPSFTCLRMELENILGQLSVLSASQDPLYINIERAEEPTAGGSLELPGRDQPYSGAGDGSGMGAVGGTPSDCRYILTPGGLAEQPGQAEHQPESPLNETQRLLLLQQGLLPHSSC

[11] = biological target: T2, Tyrosine-protein kinase receptor TYRO3 (Homo sapiens); conditions: at 1 µM
[12] = biological target: Tyrosine-protein kinase Yes (Homo sapiens) (UniProt P07947); conditions: at 0.1 µM
Tyrosine-protein kinase Yes (Homo sapiens), sequence (P07947 2-543 limits assumed): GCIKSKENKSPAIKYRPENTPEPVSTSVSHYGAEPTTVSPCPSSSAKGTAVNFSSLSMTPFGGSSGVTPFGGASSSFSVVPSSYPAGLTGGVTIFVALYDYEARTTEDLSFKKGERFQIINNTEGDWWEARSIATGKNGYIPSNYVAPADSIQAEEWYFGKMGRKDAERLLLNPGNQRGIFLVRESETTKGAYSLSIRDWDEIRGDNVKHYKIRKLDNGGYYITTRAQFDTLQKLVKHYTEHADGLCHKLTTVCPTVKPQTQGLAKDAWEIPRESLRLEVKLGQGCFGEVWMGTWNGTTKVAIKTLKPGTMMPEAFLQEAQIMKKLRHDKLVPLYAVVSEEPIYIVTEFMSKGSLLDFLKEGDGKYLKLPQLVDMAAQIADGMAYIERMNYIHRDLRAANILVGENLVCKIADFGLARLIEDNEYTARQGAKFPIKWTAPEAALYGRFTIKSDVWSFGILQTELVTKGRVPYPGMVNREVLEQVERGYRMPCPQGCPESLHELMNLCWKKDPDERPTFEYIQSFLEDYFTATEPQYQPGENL

[13] = biological target: Tyrosine-protein kinase Yes (Homo sapiens) (UniProt P07947); conditions: at 1 µM
[14] = biological target: T3, Tyrosine-protein kinase ZAP-70 (Homo sapiens) (UniProt P43403); conditions: at 0.1 µM
T3 sequence (whole entry): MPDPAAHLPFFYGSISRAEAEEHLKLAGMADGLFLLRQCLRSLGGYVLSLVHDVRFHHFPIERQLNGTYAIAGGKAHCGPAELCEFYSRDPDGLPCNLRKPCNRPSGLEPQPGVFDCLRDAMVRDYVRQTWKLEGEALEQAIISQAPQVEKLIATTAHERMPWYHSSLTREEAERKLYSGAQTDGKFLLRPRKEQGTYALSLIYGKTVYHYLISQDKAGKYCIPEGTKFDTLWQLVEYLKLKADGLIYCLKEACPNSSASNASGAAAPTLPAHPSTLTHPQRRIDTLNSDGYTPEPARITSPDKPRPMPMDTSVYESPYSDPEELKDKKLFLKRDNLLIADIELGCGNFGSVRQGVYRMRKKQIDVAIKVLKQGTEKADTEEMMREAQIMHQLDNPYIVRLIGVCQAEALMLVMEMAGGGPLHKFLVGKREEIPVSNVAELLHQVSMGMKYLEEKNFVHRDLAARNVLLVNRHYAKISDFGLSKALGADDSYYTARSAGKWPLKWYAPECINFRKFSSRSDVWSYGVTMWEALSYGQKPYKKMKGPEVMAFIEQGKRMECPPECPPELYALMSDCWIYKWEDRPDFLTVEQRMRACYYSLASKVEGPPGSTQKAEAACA

[15] = biological target: T3, Tyrosine-protein kinase ZAP-70 (Homo sapiens); conditions: at 1 µM
[16] = biological target: Serine/threonine-protein kinase B-raf (Homo sapiens) (UniProt P15056); conditions: at 0.1 µM
Serine/threonine-protein kinase B-raf (Homo sapiens), sequence (P15056 whole entry): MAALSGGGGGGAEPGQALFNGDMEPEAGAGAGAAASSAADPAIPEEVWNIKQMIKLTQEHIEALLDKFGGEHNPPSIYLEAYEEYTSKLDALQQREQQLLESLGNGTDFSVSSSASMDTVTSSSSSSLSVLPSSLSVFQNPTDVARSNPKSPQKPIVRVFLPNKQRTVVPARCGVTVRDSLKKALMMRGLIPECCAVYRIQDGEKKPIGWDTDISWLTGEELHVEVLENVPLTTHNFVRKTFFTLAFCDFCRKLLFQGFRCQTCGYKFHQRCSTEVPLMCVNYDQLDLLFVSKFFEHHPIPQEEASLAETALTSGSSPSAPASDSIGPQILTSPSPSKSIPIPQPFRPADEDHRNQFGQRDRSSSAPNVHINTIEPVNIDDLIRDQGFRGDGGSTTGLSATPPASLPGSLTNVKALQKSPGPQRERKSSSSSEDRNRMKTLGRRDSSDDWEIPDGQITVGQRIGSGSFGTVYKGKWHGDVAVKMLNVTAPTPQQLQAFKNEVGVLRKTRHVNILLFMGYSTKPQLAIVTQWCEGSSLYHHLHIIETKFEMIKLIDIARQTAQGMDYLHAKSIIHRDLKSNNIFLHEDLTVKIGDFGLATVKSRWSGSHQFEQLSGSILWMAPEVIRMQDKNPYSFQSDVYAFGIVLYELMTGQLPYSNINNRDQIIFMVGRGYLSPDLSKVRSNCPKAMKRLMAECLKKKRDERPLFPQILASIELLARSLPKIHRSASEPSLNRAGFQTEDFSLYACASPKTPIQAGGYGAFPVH

[17] = biological target: Serine/threonine-protein kinase B-raf (Homo sapiens) (UniProt P15056); conditions: at 1 µM
[18] = system: Serine/threonine-protein kinase B-raf (Homo sapiens), P15056 [V600E]; conditions: at 0.1 µM
Serine/threonine-protein kinase B-raf (Homo sapiens), P15056 [V600E], sequence (P15056 whole entry V600E): as the sequence (P15056 whole entry) above, with V600E counted along it

[19] = system: Serine/threonine-protein kinase B-raf (Homo sapiens), P15056 [V600E]; conditions: at 1 µM
[20] = biological target: RAF proto-oncogene serine/threonine-protein kinase (Homo sapiens) (UniProt P04049); conditions: at 0.1 µM;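 also: values are mean CRAF kinase inhibition from profiling of the GSK Published Kinase Inhibitor Set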
RAF proto-oncogene serine/threonine-protein kinase (Homo sapiens), sequence (P04049 whole entry): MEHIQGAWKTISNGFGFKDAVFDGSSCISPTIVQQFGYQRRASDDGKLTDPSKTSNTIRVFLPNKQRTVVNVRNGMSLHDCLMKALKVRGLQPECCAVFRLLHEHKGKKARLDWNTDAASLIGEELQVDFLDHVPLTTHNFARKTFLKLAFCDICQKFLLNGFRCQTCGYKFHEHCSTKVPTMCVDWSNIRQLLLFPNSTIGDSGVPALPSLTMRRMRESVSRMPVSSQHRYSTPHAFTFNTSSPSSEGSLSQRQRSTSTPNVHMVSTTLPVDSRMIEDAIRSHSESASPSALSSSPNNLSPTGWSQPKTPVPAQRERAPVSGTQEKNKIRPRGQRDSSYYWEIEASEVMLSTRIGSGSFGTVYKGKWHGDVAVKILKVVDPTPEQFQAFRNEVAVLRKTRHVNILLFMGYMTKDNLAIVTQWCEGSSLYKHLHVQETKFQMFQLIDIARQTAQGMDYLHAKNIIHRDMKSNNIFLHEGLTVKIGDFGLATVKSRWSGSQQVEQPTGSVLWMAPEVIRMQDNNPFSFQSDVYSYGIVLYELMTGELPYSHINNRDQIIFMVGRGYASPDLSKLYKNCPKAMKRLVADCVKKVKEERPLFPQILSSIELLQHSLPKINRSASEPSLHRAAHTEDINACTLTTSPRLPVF

Tyrosine-protein kinase Fgr (Homo sapiens), sequence (P09769 2-529 limits assumed): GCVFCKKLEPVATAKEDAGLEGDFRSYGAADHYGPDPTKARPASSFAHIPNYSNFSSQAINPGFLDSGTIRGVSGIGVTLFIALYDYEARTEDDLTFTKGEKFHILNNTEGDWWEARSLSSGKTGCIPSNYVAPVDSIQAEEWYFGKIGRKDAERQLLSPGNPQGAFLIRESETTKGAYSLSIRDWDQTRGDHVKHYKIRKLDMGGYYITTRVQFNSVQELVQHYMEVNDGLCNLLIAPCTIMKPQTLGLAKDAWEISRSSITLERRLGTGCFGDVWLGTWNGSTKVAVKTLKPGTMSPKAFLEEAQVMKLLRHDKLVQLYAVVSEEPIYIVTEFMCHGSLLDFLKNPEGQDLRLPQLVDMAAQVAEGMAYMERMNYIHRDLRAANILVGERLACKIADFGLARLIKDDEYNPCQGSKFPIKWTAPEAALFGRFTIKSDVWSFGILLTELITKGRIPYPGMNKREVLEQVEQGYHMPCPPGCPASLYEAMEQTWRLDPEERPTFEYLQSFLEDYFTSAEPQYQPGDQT
Fibroblast growth factor receptor 4 (Homo sapiens), sequence (P22455 22-802 limits assumed): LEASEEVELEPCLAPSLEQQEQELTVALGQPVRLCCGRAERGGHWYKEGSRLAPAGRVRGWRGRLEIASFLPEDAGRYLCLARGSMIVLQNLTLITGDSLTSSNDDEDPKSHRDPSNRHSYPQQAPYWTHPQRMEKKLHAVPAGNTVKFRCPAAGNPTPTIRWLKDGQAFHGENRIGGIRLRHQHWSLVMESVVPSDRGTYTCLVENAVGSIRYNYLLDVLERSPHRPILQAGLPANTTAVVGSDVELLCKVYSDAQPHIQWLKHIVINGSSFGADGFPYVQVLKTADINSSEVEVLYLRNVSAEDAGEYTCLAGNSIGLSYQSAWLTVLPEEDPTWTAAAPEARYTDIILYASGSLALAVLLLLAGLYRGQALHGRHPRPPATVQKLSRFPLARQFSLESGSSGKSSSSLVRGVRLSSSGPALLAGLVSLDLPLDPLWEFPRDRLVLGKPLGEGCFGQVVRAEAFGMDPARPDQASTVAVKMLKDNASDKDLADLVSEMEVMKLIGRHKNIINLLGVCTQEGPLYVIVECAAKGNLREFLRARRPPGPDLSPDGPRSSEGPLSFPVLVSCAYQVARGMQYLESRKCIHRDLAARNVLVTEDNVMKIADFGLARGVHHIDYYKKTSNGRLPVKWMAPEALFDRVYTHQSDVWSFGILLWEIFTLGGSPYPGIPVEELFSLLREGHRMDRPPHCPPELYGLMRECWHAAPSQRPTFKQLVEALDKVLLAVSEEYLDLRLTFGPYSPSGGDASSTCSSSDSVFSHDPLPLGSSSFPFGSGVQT

Compound | inhibition [1] [%] | inhibition [2] [%] | inhibition [3] [%] | inhibition [4] [%] | inhibition [5] [%] | inhibition [6] [%] | inhibition [7] [%] | inhibition [8] [%] | inhibition [9] [%] | inhibition [10] [%] | inhibition [11] [%] | inhibition [12] [%] | inhibition [13] [%] | inhibition [14] [%] | inhibition [15] [%] | inhibition [16] [%] | inhibition [17] [%] | inhibition [18] [%] | inhibition [19] [%] | inhibition [20] [%]
Nc1ccc(C#Cc2cncnc2Nc2ccc(OCc3cccc(F)c3)c(Cl)c2)cc1 | 1.61 | 3.78 | 4.78 | 0.39 | 1.35 | 0.49 | 2.64 | 1.46 | -2.76 | 2.47 | 3.64 | 1.94 | 8.1 | -0.01 | -1.74 | 4.78 | 3.99 | 4.21 | 3.42 | -3.06
O=C1Nc2ccccc2/C1=C/Nc1ccc2[nH]c(=O)[nH]c2c1 | 11.4 | 11.3 | 26.5 | 11 | 30.1 | 26.6 | 74 | 17.5 | 18.7 | 5.57 | 21.6 | 6.92 | 27.2 | 3.11 | 7.45 | 9.63 | 10.4 | 8.7 | 8.75 | 0.68
C[C@@H](Oc1cc(-n2cnc3ccc(OCC4CCN(C)CC4)cc32)sc1C(N)=O)c1ccccc1C(F)(F)F | -0.61 | 2.16 | 13.4 | -0.83 | -0.16 | 1.99 | 11 | 3.19 | 3.05 | -0.92 | 6.92 | 4.36 | 13.2 | -2.7 | -1.19 | -0.94 | -2.8 | -0.73 | 0.84 | 12.6
NS(=O)(=O)c1cccc(Nc2cc(-c3ccc(F)cc3)n[nH]2)c1 | 2.4 | 6.05 | 14.4 | 2.62 | 15.9 | 16.3 | 67.1 | -2.62 | -1.33 | 4.42 | 19.7 | 2.67 | 12.1 | 1.39 | 2.54 | 5.14 | 4.96 | 3.81 | 5.31 | 0.49
C[C@@H](Oc1cc(-n2cnc3ccc(OC[C@@H](O)CO)cc32)sc1C(N)=O)c1ccccc1Cl | 0.23 | 0.03 | 4.04 | -1.57 | -1.26 | 0.49 | 5.21 | -3.1 | 2.03 | -0.16 | 1.84 | -2.39 | 4.27 | -0.38 | -0.42 | -1.12 | -0.85 | -2.35 | 0.01 | -4.77
COc1ccc(-c2nn3ncccc3c2-c2ccnc(Nc3cccc(C(F)(F)F)c3)n2)cc1 | 0.55 | 10.2 | 42.1 | 4.29 | 10.2 | 1.01 | 1.12 | -4.47 | -0.27 | 1.68 | 4.06 | 26.3 | 79.8 | -0.73 | 1.1 | 4.3 | 6.08 | 4.63 | 4.39 | -2.4
COc1cc2ncn(-c3cc(OCc4ccccc4S(C)(=O)=O)c(C#N)s3)c2cc1OC | 1.47 | 15.2 | 59.6 | 3.31 | 15.7 | 3.03 | 11.6 | 5.25 | 1.09 | 4.94 | 20.1 | 8.67 | 39.2 |  | 4 | 5.38 | 8.14 | 4.97 | 6.91 | 5.23
CN(C)C(=O)O[C@@H]1CN[C@@H](C#Cc2cc3ncnc(Nc4ccc(OCc5cccc(F)c5)c(Cl)c4)c3s2)C1 | 0.26 | 4.03 | 8.75 | -0.77 | 1.01 | -1.89 | -0.37 | -2.1 | 0.28 | -0.78 | -0.16 | 3.49 | 5.24 | 0.96 | 2.42 | 0.07 | 3.2 | 0.85 | 3.23 | -2.83
COc1cc2ncnc(Nc3ccc(C)c(O)c3)c2cc1OC | 4.07 | 15.3 | 46.2 | 74.6 | 93.2 | 0.71 | 3.03 | -2.6 | -3.35 | 6.68 | 34.5 | 8.25 | 42 | 3.61 | 1.79 | 8.83 | 10 | 7.72 | 9.15 | 1.3
ON=C1CCc2cc(-c3nc(C4CCNCC4)[nH]c3-c3ccncc3)ccc21 | 1.91 | -1.48 | 2.99 | 0.48 | 0.61 | -2.95 | 0.24 | -4.99 | -0.2 | 0.16 | 1.37 | -1.71 | 0.86 | 1.57 | 1.96 |  |  |  |  | -7.53
COC(=O)Nc1nc2cc(Oc3ccc(NC(=O)Nc4cccc(Br)c4)cc3)ccc2[nH]1 | 2.05 | 4.68 | 2.98 | 33 | 53.7 | 32.8 | 56.7 | -2.2 | 0.6 | 6.92 | 15.3 | 4.4 | 6.98 | 5.03 | 3.22 | 13 | 20.6 | 11.3 | 20.8 | -5.74
Cc1ccc(C(=O)NC2CC2)cc1-c1ccc2[nH]ncc2c1 | 0.32 | -1.47 | 1.41 | -2.04 | -1.81 | -3.48 | 0.84 | -3.02 | 2.43 | -1.74 | -0.85 | -1.92 | -0.56 | -3.94 | -1.58 | -6.03 | -6.48 | -3.87 | -3.07 | -2.17
CCS(=O)(=O)c1ccc(OC)c(Nc2ncc(-c3cccc(OC)c3)o2)c1 | 7.65 | 19.9 | 65.2 | 9.91 | 55.9 | 16.3 | 68 | 29.4 | -4.34 | 7.64 | 40.6 | 34.5 | 80.2 | -1.53 | -2.95 | 1.82 | 5.54 | 1.52 | 4.88 | 5.24
COc1cc(/C=N/Nc2ncnc3c2cnn3C(C)C)ccc1O | 1.4 | 9.02 | 40.4 | -0.74 | 3.88 | 2.52 | 22.7 | -2.61 | 4.77 | 4.41 | 25.9 | 11.9 | 50.8 | 1.87 | 4.45 | 2.16 | 2.26 | 2.21 | 1.64 | 9.62
